About 83,000 compounds went through this panel and 20% of them were active in at least one assay; those are over-represented in the sample as a whole.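 Activity criterion: percent growth below 10, measured after cells in 96-well plates were exposed to a single compound concentration for 48 hours.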 A number with no mark means an inactive call. Active and inactive are the calls of the source.
System: HL-60(TB) leukemia
Experiment: NCI-60 one-dose screen, 48 h (100 = growth as untreated, 0 = no growth, -100 = all killed)
Conditions: 10 µM unless noted

Row | SMILES | growth
1 | Cc1ccc(C(=O)CC(=O)C(F)(F)C(F)(F)C(F)(F)F)s1 | 101%
2 | O=C(CC(CC(=O)c1ccccc1)c1ccccc1O)c1ccccc1 | 96.8%
3 | COc1ccc(N=Nc2cc(OC)c(OC)c(OC)c2)cc1 | 42.4%
4 | COCCn1cc(-c2nc(-c3cc4cccnc4n3C)cs2)c2ccccc21 | 42.2%
5 | Cc1c(CN2CCN(C(=O)[C@H](C)O)CC2)sc2c(N3CCOCC3)nc(-c3cnc(N)nc3)nc12 | -7.28% (active)
6 | CCNC(=O)Oc1ccc(/C(=C(/C)Cc2ccc(OC)cc2)c2ccc(OCCN3CCCCCC3)cc2)cc1 | 38.1%
7 | O=C(CCC(=O)N(CCO)CCO)N(CCO)CCO | 89%
8 | CCCCCC[C@@H](O)C/C=C\CCCCCCCC(=O)OCCOC | 156%
9 | O=C(/C=C/c1c[nH]c2ccccc12)c1cc2ccccc2o1 | 37.9%
10 | O=C(N/N=C/[C@H](O)[C@H](O)[C@H](O)CO)c1ccc(NC(=O)c2cccnc2)cc1 | 100%
11 | Cn1cc(-c2csc(-c3cn(CCCN4CCOCC4)c4ccc(F)cc34)n2)c2cccnc21 | 69.9%
12 | NCC(=O)NS(=O)(=O)OC[C@H]1O[C@@H](n2cnc3c(N)ncnc32)[C@H](O)[C@@H]1O | -9.28% (active)
13 | CC(=O)c1cc2c(N)c(C(=O)Nc3cccc4ccncc34)sc2nc1C | 86.2%
14 | CCOC(=O)c1csc(NC(=O)COc2cccc(/C=C3\CSc4ccccc4C3=O)c2)n1 | -77.5% (active)
15 | C=C1C(=O)O[C@H]2[C@H]1CC/C(COC(=O)NCCc1c[nH]c3ccc(Cl)cc13)=C\CC[C@@]1(C)O[C@@H]21 | -26.2% (active)
16 | CC(C)(C)OC(=O)N1CCc2c(sc3ncnc(N/N=C/c4cccc5ccccc45)c23)C1 | 11.5%
17 | Cc1ccc(C(=O)Nc2ccc(CN3CCN(C)CC3)c(C(F)(F)F)c2)cc1C#Cc1cnc(N)c2ccccc12 | -37.9% (active)
18 | O=C(NC1CCN(Cc2ccccc2)CC1)c1cc(-c2cccnc2)nc2ccc(Cl)cc12 | 73.9%

Row | SMILES | growth
19 | C[C@@H]1CC[C@@H]2[C@@H]1[C@H](OC(=O)/C=C/c1ccccc1)[C@]1(C3CCCCC3)C[C@@H](OC(=O)CO)[C@@]2(C)O1 | 74.5%
20 | COc1ccc(-c2cc(C(=O)N=Nc3c(O)[nH]c4ccc(Br)cc34)no2)cc1 | 95.1%
21 | COc1ccc(C(=O)CSc2nccc(Nc3ccc(C(=O)O)cc3)n2)cc1 | 99.5%
22 | COc1cc(/C=C2/C=C(c3ccc(C(C)(C)C)cc3)N(CCc3ccc(S(N)(=O)=O)cc3)C2=O)cc(OC)c1OC | 20.5%
23 | Nc1cc2c([nH]c[n+]2CC#CCCl)c(SCC#CCCl)n1 | -17.8% (active)
24 | Cc1ccc(-c2nn(-c3ccccc3)cc2C=C2C(=O)ON=C2C(C)C)cc1 | -37.7% (active)
25 | CCNCCNc1cc(C2CCCC2)c(C#N)c2nc3ccccc3n12 | -59.3% (active)
26 | CN1CCN(Cc2ccc(NC(=O)c3cncc(C#Cc4cnc5cccnn45)c3)cc2C(F)(F)F)CC1 | -37.9% (active)
27 | Nc1ccc(-c2nc3cc(Oc4ccc(Oc5ccc6[nH]c(-c7ccc(N)cc7)nc6c5)cc4)ccc3[nH]2)cc1 | 103%
28 | Cc1ccc(-c2cc3c(cc2O)C2CCCCC2(N2CCOCC2)O3)cc1 (stereo unspecified) | 96.1%
29 | CC(C)(C)NCC(O)COc1c(Br)c(Br)c(Br)c2c1OC(C)(C)C2 (stereo unspecified) | -59.3% (active)
30 | CCOC(=O)CC1C(COC(=O)NC)OC(n2cnc3c(NC(=O)Nc4ccccc4)ncnc32)C1O[Si](C)(C)C(C)(C)C (stereo unspecified) | 23.5%
31 | COC(=O)C(Cc1ccccc1)NC(=O)c1ccc(NC(=O)c2[nH]c(C)c(Cl)c2Cl)c(OC(C)C)c1 (stereo unspecified) | 99.7%
32 | COc1cccc(CC(C)=C(c2ccc(OCCCN(C)C)cc2)c2ccc(OCCCN(C)C)cc2)c1 | -68% (active)
33 | O=C(NCCCNS(=O)(=O)c1ccc(Cl)cc1)Nc1ccc(-n2cc(-c3ccncc3)c(-c3ccc(Cl)c(O)c3)n2)cc1 | 16.3%
34 | CC1=CC(c2ccco2)=C2C(N)=NNC2N1 (stereo unspecified) | 106%
35 | CC(C)c1[nH]nc2c(NCc3ccc(-c4ccccn4)cc3)nc(SCCN(C)C)nc12 | -16.4% (active)
36 | CC12CCC(CC1)C(C)(C)O2 | 103%
